Seven molecules from PubChem BioAssay can be followed below.

Several values for one entry are separate records, joined by “and”; a condition that tells them apart may be missing. Equal values may be shown once. Inconclusive results are not listed. For part of these data: Results with a measured potency or affinity are listed apart. Activity calls are given as the source filed them. Cut-off read from the data, not from the text of the source, unless noted: active = parasite load remaining mostly below about 12% (no sharp cut-off); inactive = mostly above about 10%. Bridge positions count the residues as written; N and C are the ends. Square brackets hold non-standard residues; d marks the D form. Peptide text beside a SMILES is read from it. * marks the point of attachment. Octanoyl(6-Me) = CCC(C)CCCCC(=O)*; Dab = NCC[CH](N)C(=O)O

The target of experiment [1] is ATP-dependent translocase ABCB1 (Homo sapiens) (UniProt P08183). In words: P-glycoprotein substrate transport blockade – cell-based (AID 377; in the data active = fluorescence slope change above about 50%). The settings on record: MDR1-expressing cells, fluorescent substrate accumulation slope; stronger effect = higher value; concentration not given here.
ATP-dependent translocase ABCB1 (Homo sapiens), sequence (P08183 whole entry, looked up): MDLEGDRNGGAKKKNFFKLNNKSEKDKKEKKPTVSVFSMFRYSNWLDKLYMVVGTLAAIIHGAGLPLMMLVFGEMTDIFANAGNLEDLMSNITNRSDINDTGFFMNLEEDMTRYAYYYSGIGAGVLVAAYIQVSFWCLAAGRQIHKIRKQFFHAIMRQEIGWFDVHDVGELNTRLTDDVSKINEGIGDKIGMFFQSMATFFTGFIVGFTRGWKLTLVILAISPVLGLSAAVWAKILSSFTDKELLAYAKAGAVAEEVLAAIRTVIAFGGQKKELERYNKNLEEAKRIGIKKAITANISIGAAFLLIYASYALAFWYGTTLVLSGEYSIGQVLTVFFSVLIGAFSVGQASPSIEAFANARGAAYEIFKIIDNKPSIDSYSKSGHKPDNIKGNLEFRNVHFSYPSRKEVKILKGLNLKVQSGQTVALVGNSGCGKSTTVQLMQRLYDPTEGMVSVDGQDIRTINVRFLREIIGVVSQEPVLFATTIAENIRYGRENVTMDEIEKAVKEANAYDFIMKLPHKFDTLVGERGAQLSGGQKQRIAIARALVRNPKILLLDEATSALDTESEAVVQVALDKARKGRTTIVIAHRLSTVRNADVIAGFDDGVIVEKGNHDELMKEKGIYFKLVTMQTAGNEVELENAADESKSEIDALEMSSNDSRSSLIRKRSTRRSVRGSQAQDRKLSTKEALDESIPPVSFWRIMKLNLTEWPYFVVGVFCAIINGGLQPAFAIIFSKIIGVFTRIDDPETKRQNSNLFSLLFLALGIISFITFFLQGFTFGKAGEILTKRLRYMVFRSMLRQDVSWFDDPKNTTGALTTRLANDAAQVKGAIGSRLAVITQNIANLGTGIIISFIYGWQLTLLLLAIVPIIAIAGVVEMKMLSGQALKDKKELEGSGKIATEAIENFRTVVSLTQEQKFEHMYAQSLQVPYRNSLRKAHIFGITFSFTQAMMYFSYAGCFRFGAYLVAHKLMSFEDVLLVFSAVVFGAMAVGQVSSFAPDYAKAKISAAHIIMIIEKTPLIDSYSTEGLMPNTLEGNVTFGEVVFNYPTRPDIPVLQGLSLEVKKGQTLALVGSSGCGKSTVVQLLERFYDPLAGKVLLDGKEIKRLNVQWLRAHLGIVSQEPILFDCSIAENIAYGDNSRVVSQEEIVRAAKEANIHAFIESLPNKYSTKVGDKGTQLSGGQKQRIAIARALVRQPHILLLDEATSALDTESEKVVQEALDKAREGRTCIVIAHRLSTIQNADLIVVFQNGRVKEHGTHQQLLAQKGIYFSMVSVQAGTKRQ
The nature of experiment [2]: blockers of polyQ-driven CASP3 activation – cell-based (AID 1583). Particulars: polyglutamine-induced caspase-3 activation, cell assay; stronger effect = higher value;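 tested at 10 µM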.
The nature of experiment [3]: yeast 75Q aggregation reduction – 75Q-TubU reporter (AID 1593). The settings on record: Yeast 75Q polyglutamine aggregation reporter.
The nature of experiment [4]: restoration of touch response, mutant HTT neurons – whole organism, C. elegans mechanosensory neurons, N-terminal huntingtin (AID 1599). The settings on record: C. elegans polyQ-huntingtin mechanosensory neurons, stronger effect = higher value.
Experiment [5] is described as follows: blockers of cytochrome c efflux from mitochondria – biochemical, purified mitochondria (AID 1603).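 Note: mouse liver mitochondria challenged with calcium chloride; signal normalized to the plate average as 100%.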 Particulars: stronger effect = lower value.
Experiment [6] is described as follows: polyglutamine aggregate formation blockers (AID 1604). The settings on record: polyglutamine-induced protein aggregation inhibition assay; stronger effect = higher value; tested at 2.5 µM.
Experiment [7] in a line: glutamate transport activators, MN-1 cells, MN-1 cell line (AID 1612).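 Note: tested at 1 µM final; 0% = mean of DMSO vehicle wells on each plate; positive means more glutamate uptake than control and negative means less.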 The settings on record: MN-1 motor neuron cells, stronger effect = higher value.
A short description of experiment [8]: GFP-Q80 aggregate reduction, neuronal-like cells, cell-based, NGF-treated PC12, GFPQ80 (AID 1614).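 Note: lower means fewer inclusions and 0 means no inclusions at all.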 Particulars: PC12 NGF-treated GFP-polyQ80 inclusion reduction.
A short description of experiment [9]: 75Q-TubH aggregate inhibition, S. cerevisiae, yeast (AID 1616). Particulars: S. cerevisiae 75Q-TubH polyglutamine aggregation suppression; stronger effect = higher value.
Experiment [10] can be described thus: compounds altering viability of human ES cells (AID 493140; call rule not given here;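 note: cells exposed to compounds for four days before counting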). The settings on record: human embryonic stem cell survival screen; stronger effect = higher value.
The target in experiment [11] is 6-phosphogluconate dehydrogenase, decarboxylating (Homo sapiens) (UniProt P52209). In words: inhibition of human phosphogluconate dehydrogenase – biochemical, recombinant enzyme, NADPH absorbance, primary screen (AID 1159550;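 active = at least 20% inhibition of 6-phosphogluconate dehydrogenase activity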). Particulars: recombinant 6PGD, NADPH absorbance 341 nm; at 10 µM; stronger effect = higher value.
6-phosphogluconate dehydrogenase, decarboxylating (Homo sapiens), sequence (P52209 whole entry, looked up): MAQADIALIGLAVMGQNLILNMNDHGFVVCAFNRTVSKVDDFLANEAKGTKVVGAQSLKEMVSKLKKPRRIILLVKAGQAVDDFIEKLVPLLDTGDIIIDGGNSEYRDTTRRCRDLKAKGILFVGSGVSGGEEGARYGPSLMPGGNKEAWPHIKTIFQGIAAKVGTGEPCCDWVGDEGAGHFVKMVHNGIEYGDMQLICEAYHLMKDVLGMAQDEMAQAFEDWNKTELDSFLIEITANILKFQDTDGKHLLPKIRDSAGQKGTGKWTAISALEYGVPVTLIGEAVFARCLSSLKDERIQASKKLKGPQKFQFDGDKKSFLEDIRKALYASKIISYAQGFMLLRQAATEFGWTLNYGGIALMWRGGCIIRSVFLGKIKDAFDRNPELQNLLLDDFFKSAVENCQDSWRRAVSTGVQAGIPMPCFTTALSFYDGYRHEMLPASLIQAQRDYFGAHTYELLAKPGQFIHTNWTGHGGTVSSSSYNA
The nature of experiment [12]: EMT-state selective cytotoxicity in co-culture – imaging, PC-3E GFP, TEM4-18 mCherry, primary screen (AID 1345086;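 active = compounds killing one labelled cell type while sparing the other, by normalised counts and ratio limits, not self-fluorescent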;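 for all read-outs here: cells exposed to compound for 72 h before imaging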;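 for red/green cell ratio (normalised): normalised mesenchymal count divided by normalised epithelial count so high means epithelial killing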). Particulars: PC-3E GFP / TEM4-18 mCherry co-culture, imaging cell counts, at 1 µM; for red/green cell ratio (normalised): actives lie on both sides, counts scaled to control wells, 1 = unselective.
The nature of experiment [13]: MELAS cybrid and Rieske KO viability enhancers – cell-based, MELAS cybrids, Rieske KO mouse fibroblasts, CellTiter-Glo, primary screen (AID 1508586;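 active = mean z-score across replicates of 1.96 or higher in either the MELAS or the Rieske mutant cell line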;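 note: z relative to plate mean and SD of compound and empty wells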). Particulars: low glucose.
Experiment [14] addresses NAD(+) hydrolase SARM1 (Homo sapiens) (UniProt Q6SZW1). The experiment in a line: blocking NAD cleavage by SARM1 SAM-TIR – cell lysate, NAD-Glo luminescence (AID 1508614;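 active = compound whose remaining NAD level is above about 45 nM, limit read from the data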;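 note: higher remaining NAD means stronger inhibition of SARM1 NADase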). The settings on record: SAM-TIR HEK293T lysate NADase, at 1 µM, stronger effect = higher value.
Experiment [15] has as its target Mitogen-activated protein kinase 7 (Homo sapiens) (UniProt Q13164). In words: Gal4-ERK5 driven luciferase induction – cell-based, HTS, primary screen (AID 1508626;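 active = luciferase signal above three times the same-plate solvent-only control wells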;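 note: luciferase driven by Gal4-ERK5 fusion binding five Gal4 sites before minimal TATA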). Particulars: HeLa Gal4-ERK5 transactivation, 18 h, at 5 µM, stronger effect = higher value.
A short description of experiment [16]: galactose survival enhancers in mitochondrial complex I cybrids – cell-based, galactose medium, ATP luminescence, primary screen (AID 1645843;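 active = z-score of at least 1.8 in each of two replicates, scored against plate mean and spread of sample wells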;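 note: positive z means more ATP and so rescue of galactose-driven cybrid death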). Particulars: complex I mutant cybrid cells, 72 h, stronger effect = higher value.
A short description of experiment [17]: P. berghei load reduction in hepatocytes – cell-based, HepG2, luciferase luminescence, HepG2 viability, primary screen (AID 624349).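 Note: 100% = mean of DMSO negative control wells on the same plate.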 The settings on record: P. berghei liver stage in HepG2, luciferase luminescence, concentration not given here; parasite load remaining: stronger effect = lower value; viability: measured here: HepG2 viability without parasites.
The nature of experiment [18]: viability loss with induced miR-34 in A549 – imaging, A549 dox-inducible miR-34, nuclei and caspase counts, primary screen (AID 1347080;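 active = compounds whose cell count with miR-34 switched on is under 0.7 times the count with it off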). Particulars: A549 miR-34 inducible, Hoechst nuclei count, 48 h.
The mark [19] stands for this setting: measured here: epithelial PC-3E GFP cell survival.
The mark [20] stands for this setting: measured here: mesenchymal TEM4-18 mCherry cell survival.
Setting [21] is: stronger effect = lower value, cell number ratio, induced over uninduced.
[22] abbreviates: measured here: relative caspase fold change +Dox/-Dox.
Where [23] appears, read: measured here: total cells with miR-34 induction, stronger effect = lower value.
Setting [24] is: measured here: total cells without miR-34 induction.

NAD(+) hydrolase SARM1 (Homo sapiens), sequence (Q6SZW1 whole entry, looked up, the tested form may be a part): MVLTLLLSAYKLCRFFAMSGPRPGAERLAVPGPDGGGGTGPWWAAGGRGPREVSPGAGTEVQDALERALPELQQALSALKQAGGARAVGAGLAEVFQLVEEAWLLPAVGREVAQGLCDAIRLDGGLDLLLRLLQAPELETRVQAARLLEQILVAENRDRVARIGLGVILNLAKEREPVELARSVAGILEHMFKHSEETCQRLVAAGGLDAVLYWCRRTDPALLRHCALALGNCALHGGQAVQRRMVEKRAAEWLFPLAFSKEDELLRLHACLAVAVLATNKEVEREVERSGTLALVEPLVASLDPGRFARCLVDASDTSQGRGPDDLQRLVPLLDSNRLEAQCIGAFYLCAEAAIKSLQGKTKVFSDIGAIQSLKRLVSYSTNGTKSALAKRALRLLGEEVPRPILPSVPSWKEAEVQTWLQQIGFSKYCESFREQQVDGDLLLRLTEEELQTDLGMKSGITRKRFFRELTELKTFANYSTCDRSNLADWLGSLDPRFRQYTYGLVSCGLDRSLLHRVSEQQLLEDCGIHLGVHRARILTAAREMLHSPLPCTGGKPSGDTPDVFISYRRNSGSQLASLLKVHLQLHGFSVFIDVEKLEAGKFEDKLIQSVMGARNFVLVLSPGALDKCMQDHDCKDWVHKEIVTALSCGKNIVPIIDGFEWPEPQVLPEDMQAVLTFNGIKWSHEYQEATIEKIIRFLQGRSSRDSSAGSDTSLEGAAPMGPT
Mitogen-activated protein kinase 7 (Homo sapiens), sequence (Q13164 whole entry, looked up, the tested form may be a part): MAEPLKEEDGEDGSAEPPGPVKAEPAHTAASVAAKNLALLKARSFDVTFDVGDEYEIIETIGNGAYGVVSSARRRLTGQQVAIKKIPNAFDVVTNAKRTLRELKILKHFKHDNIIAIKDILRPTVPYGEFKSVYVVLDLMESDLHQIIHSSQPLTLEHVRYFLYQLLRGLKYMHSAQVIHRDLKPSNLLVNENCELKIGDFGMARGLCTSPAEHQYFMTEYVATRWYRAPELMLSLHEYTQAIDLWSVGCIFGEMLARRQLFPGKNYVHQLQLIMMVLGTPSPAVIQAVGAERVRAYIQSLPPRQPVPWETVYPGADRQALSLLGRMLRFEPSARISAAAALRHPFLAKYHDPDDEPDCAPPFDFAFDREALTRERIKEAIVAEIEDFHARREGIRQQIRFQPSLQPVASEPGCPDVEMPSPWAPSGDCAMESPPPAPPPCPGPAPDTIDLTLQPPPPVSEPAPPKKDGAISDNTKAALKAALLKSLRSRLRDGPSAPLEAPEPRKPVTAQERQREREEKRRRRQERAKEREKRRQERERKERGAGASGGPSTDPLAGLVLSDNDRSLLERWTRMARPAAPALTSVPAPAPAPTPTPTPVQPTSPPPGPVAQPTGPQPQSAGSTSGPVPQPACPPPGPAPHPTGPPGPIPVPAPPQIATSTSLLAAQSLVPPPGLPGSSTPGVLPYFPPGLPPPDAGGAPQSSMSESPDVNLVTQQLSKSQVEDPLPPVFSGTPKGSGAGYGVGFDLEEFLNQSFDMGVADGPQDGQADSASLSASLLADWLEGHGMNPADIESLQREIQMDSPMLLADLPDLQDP

Take `CCCCN1CCCCC1C(=O)Nc1c(C)cccc1C` (configuration not stated): in experiment [1], the fluorescence slope change was -6% (inactive). In addition, the inhibition in experiment [2] was 17%; in experiment [11], 3.83% (inactive). In [3], the score stood at 1.42. Also, the rescue above control in [4] was -7.52. For the same molecule, the cytochrome c release ratio in experiment [5] was found to be 0.81. Further, the inhibition of aggregation in experiment [6] was -27.4%. The glutamate uptake change in [7] was found to be 1.83%. For the same molecule, the inclusion score in experiment [8] was 2. In experiment [9], the aggregation suppression score turned out to be 1.3. The survival in experiment [10] is 10.1 (inactive). Further, the red/green cell ratio (normalised) in experiment [12] is 1.17 (inactive). Moreover, the normalised cell number in [12] (setting [19]) was 1.13; in experiment [12] (setting [20]), 1.33. The z-score in experiment [13] (MELAS cybrid survival, CellTiter-Glo 48 h, stronger effect = higher value) is -0.429 (inactive) and 0.622 (inactive) and -0.162 (inactive); in experiment [13] (Rieske KO mouse fibroblast survival, CellTiter-Glo 72 h), -0.124 and 0.613 and -0.528; in experiment [16], 0.545 (inactive). For the same molecule, the remaining NAD in [14] is 10 nM (inactive). In addition, the luciferase signal in experiment [15] is 68 AU (inactive).

`CC(=O)Oc1cccc(C(=O)O)c1OC(C)=O`: in [11], the inhibition is 0.748% (inactive). In experiment [12], the red/green cell ratio (normalised) is 0.81 (inactive). The results for the normalised cell number in experiment [12] (setting [19]) and in experiment [12] (setting [20]) were 1.05 and 0.86, respectively. Further, the remaining NAD in experiment [14] was 10 nM (inactive).

In the case of `CCC(C)CCCCC(=O)NC(CCN)C(=O)NC(C(=O)NC(CCN)C(=O)NC1CCNC(=O)C(C(C)O)NC(=O)C(CCN)NC(=O)C(CCN)NC(=O)C(CC(C)C)NC(=O)C(Cc2ccccc2)NC(=O)C(CCN)NC1=O)C(C)O` (configuration not stated) ({Octanoyl(6-Me)}-[Dab]T[Dab][Dab][Dab]FL[Dab][Dab]T; lactam 4-C; configuration not given here), the figures for the inhibition in experiment [2] and in experiment [11] were 15% and 11% (inactive), respectively. In addition, in experiment [3], the score is 0.73. In addition, the rescue above control in experiment [4] was found to be 0. Besides, the cytochrome c release ratio in experiment [5] stood at 7.61. In experiment [6], the inhibition of aggregation worked out at 70.5%. In addition, the glutamate uptake change in experiment [7] was -11.7%. In [8], this molecule gave an inclusion score of 2. Moreover, in experiment [9], the aggregation suppression score came out at 0.739. For the same molecule, the parasite load remaining in experiment [17] was 82.5% (inactive) and 41.4% (inactive). In addition, in [17], the viability was 77.7% and 91.4%. In experiment [12], the red/green cell ratio (normalised) is 1.23 (inactive). The normalised cell number in [12] (setting [19]) worked out at 0.93; in experiment [12] (setting [20]), 1.14. Further, the fold change in experiment [18] (setting [21]) was 0.886 (inactive); in [18] (setting [22]), 2.98. The cell count in experiment [18] (setting [23]) was found to be 11700; in experiment [18] (setting [24]), 13200. In addition, the remaining NAD in experiment [14] is 10 nM (inactive).

As for `O=c1ccc2cc(O)c(O)cc2o1`, the survival in experiment [10] was 5.75 (inactive). In addition, the parasite load remaining in [17] was 19.5% (inactive) and 73.2% (inactive). For the same molecule, the viability in [17] is 92.8% and 68.7%. In addition, the inhibition in experiment [11] was 2.61% (inactive). Also, the red/green cell ratio (normalised) in experiment [12] is 1.16 (inactive). Further, the normalised cell number in experiment [12] (setting [19]) is 0.88; in [12] (setting [20]) it was 1.02. Further, the fold change in [18] (setting [21]) is 0.832 (inactive); in experiment [18] (setting [22]), 1.64. For the same molecule, the results for the cell count in experiment [18] (setting [23]) and in experiment [18] (setting [24]) were 6390 and 7680, respectively. In [15], the luciferase signal was 72 AU (inactive).

Turning to `CCCCCCCCCc1ccc(OCCOCCOCCOCCOCCOCCOCCOCCOCCO)cc1`, the parasite load remaining in experiment [17] is -0.79% (active). The viability in experiment [17] worked out at 85%. For the same molecule, the inhibition in [11] was -15.2% (inactive). The red/green cell ratio (normalised) in [12] is 1.03 (inactive). In addition, the normalised cell number was determined as 1.14 in experiment [12] (setting [19]) and 1.18 in experiment [12] (setting [20]). In addition, the fold change in [18] (setting [21]) was 0.78 (inactive); in [18] (setting [22]), 2.5. The cell count came out at 2440 in [18] (setting [23]) and 3120 in experiment [18] (setting [24]). In [14], the remaining NAD was 10 nM (inactive). Besides, the luciferase signal in [15] was 40 AU (inactive).

As to `CO[C@H]1/C=C/O[C@@]2(C)Oc3c(C)c(O)c4c(O)c(c5c(nc6cc(C)ccn65)c4c3C2=O)NC(=O)/C(C)=C\C=C\[C@H](C)[C@H](O)[C@@H](C)C(O)[C@@H](C)[C@H](OC(C)=O)[C@@H]1C` (some centres not stated), in experiment [17], the parasite load remaining was 51.2% (inactive). In addition, the viability in [17] came to 113%. For the same molecule, the inhibition in [11] is -0.37% (inactive). In experiment [12], the red/green cell ratio (normalised) is 1.15 (inactive). The normalised cell number in experiment [12] (setting [19]) amounted to 1.21; in [12] (setting [20]), 1.39. Besides, the fold change in experiment [18] (setting [21]) is 0.902 (inactive); in experiment [18] (setting [22]), 2.53. Moreover, the cell count in experiment [18] (setting [23]) turned out to be 11500; in experiment [18] (setting [24]), 12700.

Regarding `C=Cc1c(C)/c2[n-]/c1=C\c1[n-]c(c(CC)c1C)/C=c1\[n-]c3c(c1C)C(=O)C(C(=O)[O-])C=3c1[n-]c(c(C)c1CCC(=O)[O-])\C=2.[Cu].[Na+].[Na+]` (configuration not stated), in experiment [17], the parasite load remaining was 101% (inactive) and 38.1% (inactive). In addition, the viability in experiment [17] was 71.3% and 170%. In experiment [11], the inhibition was 37.8% (active). For the same molecule, the red/green cell ratio (normalised) in experiment [12] is 0.85 (inactive). Further, the normalised cell number in experiment [12] (setting [19]) amounted to 1.03; in [12] (setting [20]), 0.87. In addition, the fold change is 0.937 (inactive) in [18] (setting [21]) and 2.82 in [18] (setting [22]). For the same molecule, the cell count came to 11500 in [18] (setting [23]) and 12300 in experiment [18] (setting [24]).

What is called inhibition is the change of the read-out against control, counted positive when it falls. A word on the viability: it is a read-out of living cells in per cent, often relative to untreated cells.
